Where “and” joins values, the source holds several entries; their conditions need not be identical. Equal values may be shown once. Records with an inconclusive call do not appear. Calls of active or inactive are those of the source. Unless noted, the call rests on the fitted dose curve; in most records, active means well fitted curve in the direction sought with a large enough effect; inconclusive means small, poorly fitted or top-dose-only effect, or another doubt; inactive means no such curve, though single readings can be large; an effect the other way counts as inactive or inconclusive.
Key:
[1] = Cellular Toxicity (caspase-3) SHSY5Y (AID 657)
In short: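 Cells plated and incubated 5 h at 37 °C, dosed over a concentration range, incubated 16 h, then given Caspase-Glo 3/7 reagent for 1 h at room temperature before luminescence reading. Staurosporine (10 uM) defined full stimulation.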

[2] = Cellular Toxicity (caspase-3) BJ (AID 658)
In short: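 Readout: Caspase-Glo 3/7 luminescence increase in BJ cells after 16 hr treatment at 37 °C. Staurosporine and tamoxifen served as positive controls; AC50 values came from Hill modelling of data normalized to DMSO and 10 uM staurosporine.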

[3] = Cellular Toxicity (caspase-3) MRC-5 (AID 659)
In short: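 Concentration-dependent caspase 3/7 activation is measured in human normal lung fibroblasts (MRC-5) following 16-hour treatment. AC50 values come from standard Hill-equation modeling of luminescence normalized to DMSO and 10 uM staurosporine.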

[4] = Cellular Toxicity (caspase-3) Mesangial (AID 660);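 further: combined caspase 3 and 7 activity read by Caspase-Glo luminescence; cells exposed to compound for 16 h before the caspase read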
In short: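 Concentration-response qHTS: compound-induced rise in caspase 3/7 luminescence in human mesangial cells after 16 h, normalized to DMSO and 100 uM tamoxifen controls.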

[5] = Cellular Toxicity (caspase-3) SK-N-SH (AID 661)
In short: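 Caspase 3/7 activation is measured as a luminescence increase from aminoluciferin released by substrate cleavage in SK-N-SH cells after 16 hr compound treatment; values are AC50 from concentration-response curves.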

[6] = Cellular Toxicity (caspase-3) H-4-II-E (AID 663);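 further: 0% = DMSO basal and 100% = 100 µM tamoxifen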
In short: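 Apoptosis induction is scored as increased luminescence from caspase 3/7 substrate cleavage in rat hepatoma H-4-II-E cells exposed to compound for 16 hr. Activity is scaled between DMSO and 100 uM tamoxifen.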

[7] = Cellular Toxicity (caspase-3) N2a (AID 665); conditions: N2a cells, luminescence, normalized: DMSO 0%, 10 µM staurosporine 100%; at 92.2 µM (top of the series);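 further: compound exposure lasted 16 h at 37 °C before readout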
In short: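 Plated mouse neuroblastoma N2a cells received titrated compounds for 16 h in complete medium. Caspase activity was then detected with a peptide-aminoluciferin luminescent reagent.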

[8] = MultiTox-Fluor Cytotoxicity Assay - LYMP1-001 - Dead Cells (AID 946)
In short: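 Seed 2500 LYMP1-001 cells/well, incubate 5 hr at 37 C; add compound, 16 hr at 37 C; add MultiTox-Fluor reagent, 60 min RT; read dead-cell fluorescence Ex/Em=485/520. Normalize to DMSO and 15 uM tetraoctylammonium bromide.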

[9] = Cell Viability - LYMP1-002 - Assay at 16 hr (AID 948);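 further: 0% = DMSO alone and full effect = 92 µM tetraoctylammonium bromide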
In short: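 Acute cytotoxicity is scored as a concentration-dependent fall in intracellular ATP in a human lymphoblastoid line (LYMP1-002) after 16 hr compound exposure at 37 C, measured by luciferase luminescence.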

[10] = MultiTox-Fluor Cytotoxicity Assay - LYMP1-003 - Dead Cells (AID 961); further: nearly all actives have a fitted effect of over 70% in size
In short: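 LYMP1-003 lymphoblastoid, 2500 cells/well, 5 hr settle then 16 hr cpd at 37 C; MultiTox-Fluor reagent 60 min RT; Ex/Em 485/520 dead-cell signal; norm. DMSO = 0%, 15 uM tetraoctylammonium bromide = 100%; Hill AC50.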

[11] = Cell Viability - LYMP1-003 - Assay at 24 hr (AID 963);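 further: plate controls were DMSO only for no effect and tetraoctylammonium bromide positive control for full effect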
In short: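 Acute toxicity in LYMP1-003 lymphoblastoid cells: 24 hr compound treatment at 37 C, ATP measured with CellTiter-Glo after 30 min at room temperature. AC50 derived by fitting the Hill equation to qHTS titrations.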

[12] = Cell Viability - LYMP2-003 (AID 965);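 further: cells exposed to compounds for 24 h before reading; 0% = DMSO only and full effect = 92 µM tetraoctylammonium bromide; nearly all actives have a fitted effect of over 50% in size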
In short: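 Acute cytotoxicity is scored as a concentration-dependent drop in intracellular ATP, measured by luciferase luminescence in human lymphoblastoid cells treated for 24 hours at 37 C. AC50 values derive from Hill-equation modelling.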

[13] = Cell Viability - LYMP2-015 (AID 971);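 further: cells exposed to compound for 24 h; 0% = DMSO only and full effect = 92 µM tetraoctylammonium bromide; nearly all actives have a fitted effect of over 55% in size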
In short: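 Acute toxicity was scored as a concentration-dependent drop in intracellular ATP in lymphoblastoid cells after 24 hr compound exposure in complete medium. Detection used CellTiter-Glo luciferase luminescence.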

[14] = Cell Viability - LYMP2-025 (AID 976);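 further: cells exposed to compound for 24 h at 37 °C; plate controls were DMSO only for no effect and tetraoctylammonium bromide control for full effect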
In short: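 In qHTS format, LYMP2-025 lymphoblastoid cells in complete culture medium received compound for 24 hr; ATP-based CellTiter-Glo signal gave viability, with AC50 derived by Hill equation.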

[15] = Cell Viability - LYMP2-006 (AID 978);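 further: cells exposed to compound for 24 hours; on the % scale 0 is the no-effect control and ±100 the full control effect; nearly all actives have a fitted effect of over 60% in size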
In short: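 Concentration-dependent loss of intracellular ATP in a human lymphoblastoid line after 24 hr treatment at 37 C was measured by CellTiter-Glo luminescence, with AC50 values obtained from standard Hill-equation modelling.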

[16] = Cell Viability - LYMP2-007 (AID 979);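 further: cells exposed to compound for 24 h before reading; 0% = DMSO only and the negative end = 92 µM tetraoctylammonium bromide; nearly all actives have a fitted effect of over 60% in size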
In short: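 Acute toxicity is scored as a concentration-dependent fall in intracellular ATP in human lymphoblastoid cells treated 24 hr at 37 C, measured by luciferase luminescence; Hill-equation modelling yields AC50.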

[17] = Cell Viability - LYMP2-008 (AID 980);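 further: cells exposed to compound for 24 h at 37 °C; on the % scale 0 is the no-effect control and ±100 the full control effect; nearly all actives have a fitted effect of over 60% in size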
In short: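 Acute cytotoxicity is scored as concentration-dependent loss of cellular ATP in a human lymphoblastoid line after 24 hr treatment at 37 C. ATP is quantified by luciferase luminescence.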

[18] = Cell Viability - LYMP2-014 (AID 983);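 further: cells exposed to compound for 24 h at 37 °C; plate controls were DMSO only for no effect and 92 µM tetraoctylammonium bromide for full effect; nearly all actives have a fitted effect of over 50% in size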
In short: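 Decrease in intracellular ATP after 24 hr treatment at 37 C, measured by luciferase luminescence, indicated cytotoxicity. Concentration-response data were fitted with the standard Hill equation to give AC50.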

[19] = Cell Viability - LYMP1-002 - Assay at 24 hr (AID 993); further: on the % scale 0 is the no-effect control and ±100 the full control effect
In short: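 qHTS, LYMP1-002 lymphoblastoid, 24 h cpd, 37 C, CellTiter-Glo ATP luminescence; AC50 via Hill eq.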

[20] = qHTS assay for small molecule agonists of the antioxidant response element (ARE) signaling pathway measured by Nrf2-dependant transcriptional activity (AID 720636; active means well fitted curve in the direction sought with a large enough effect in the repeat runs; an effect the other way counts as inactive or inconclusive;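 further: HepG2 cells with an ARE-driven luciferase reporter; % of control where 0% means no effect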)
In short: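 We exposed ARE-luc HepG2 cells, seeded in assay medium with 1% dialyzed FBS and allowed 6 hr to adhere, to test compounds overnight (16 hr, 37 C) before measuring luciferase with ONE-Glo.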

CN=C=S
inactive: outcome [1] | outcome [2] | outcome [3] | outcome [4] | outcome [5] | outcome [6] | caspase-3 activation [7] 2.61% | Potency [8] | Potency [9] | Potency [10] | Potency [11] | Potency [12] | Potency [13] | Potency [14] | Potency [15] | Potency [16] | Potency [17] | Potency [18] | Potency [19] | outcome [20]

BrCCBr
inactive: outcome [1] | outcome [2] | outcome [3] | outcome [4] | outcome [5] | outcome [6] | caspase-3 activation [7] -3.9% | Potency [8] | Potency [9] | Potency [10] | Potency [11] | Potency [12] | Potency [13] | Potency [14] | Potency [15] | Potency [16] | Potency [17] | Potency [18] | Potency [19] | outcome [20]

C=C(Cl)Cl
inactive: outcome [1] | outcome [2] | outcome [3] | outcome [4] | outcome [5] | outcome [6] | caspase-3 activation [7] 1.75% | Potency [8] | Potency [9] | Potency [10] | Potency [11] | Potency [12] | Potency [13] | Potency [14] | Potency [15] | Potency [16] | Potency [17] | Potency [18] | Potency [19] | outcome [20]

CCCCCCCC(=O)Cl
inactive: outcome [1] | outcome [2] | outcome [3] | outcome [4] | outcome [5] | outcome [6] | caspase-3 activation [7] -0.621% | Potency [8] | Potency [9] | Potency [10] | Potency [11] | Potency [12] | Potency [13] | Potency [14] | Potency [15] | Potency [16] | Potency [17] | Potency [18] | Potency [19] | outcome [20]

N#CCCCl
inactive: outcome [1] | outcome [2] | outcome [3] | outcome [4] | outcome [5] | outcome [6] | caspase-3 activation [7] -0.53% and -2.33% | Potency [8] | Potency [9] | Potency [10] | Potency [11] | Potency [12] | Potency [13] | Potency [14] | Potency [15] | Potency [16] | Potency [17] | Potency [18] | Potency [19] | outcome [20]

O=[N+]([O-])c1ccc(Cl)c(Cl)c1
inactive: outcome [1] | outcome [2] | outcome [3] | outcome [4] | outcome [5] | outcome [6] | caspase-3 activation [7] -2.95% | Potency [8] | Potency [9] | Potency [10] | Potency [11] | Potency [12] | Potency [13] | Potency [14] | Potency [15] | Potency [16] | Potency [17] | Potency [18] | Potency [19] | outcome [20]

CCN(CC)c1ccccc1
inactive: outcome [1] | outcome [2] | outcome [3] | outcome [4] | outcome [5] | outcome [6] | caspase-3 activation [7] -1.42% | Potency [8] | Potency [9] | Potency [10] | Potency [11] | Potency [12] | Potency [13] | Potency [14] | Potency [15] | Potency [16] | Potency [17] | Potency [18] | Potency [19] | outcome [20]

CCOP(=S)(OCC)SCSC(C)(C)C
inactive: outcome [1] | outcome [2] | outcome [3] | outcome [4] | outcome [5] | outcome [6] | caspase-3 activation [7] -3.31% | Potency [8] | Potency [9] | Potency [10] | Potency [11] | Potency [12] | Potency [13] | Potency [14] | Potency [15] | Potency [16] | Potency [17] | Potency [18] | Potency [19] | outcome [20]

C=CCOC(C)=O
inactive: outcome [1] | outcome [2] | outcome [3] | outcome [4] | outcome [5] | outcome [6] | caspase-3 activation [7] -3.6% | Potency [8] | Potency [9] | Potency [10] | Potency [11] | Potency [12] | Potency [13] | Potency [14] | Potency [15] | Potency [16] | Potency [17] | Potency [18] | Potency [19] | outcome [20]

ClC(Cl)(Cl)c1ccccc1
inactive: outcome [1] | outcome [2] | outcome [3] | outcome [4] | outcome [5] | outcome [6] | caspase-3 activation [7] -0.73% and -1.88% | Potency [8] | Potency [9] | Potency [10] | Potency [11] | Potency [12] | Potency [13] | Potency [14] | Potency [15] | Potency [16] | Potency [17] | Potency [18] | Potency [19] | outcome [20]

O=[N+]([O-])c1cccc2ccccc12
inactive: outcome [1] | outcome [2] | outcome [3] | outcome [4] | outcome [5] | outcome [6] | caspase-3 activation [7] -0.0738% | Potency [8] | Potency [9] | Potency [10] | Potency [11] | Potency [12] | Potency [13] | Potency [14] | Potency [15] | Potency [16] | Potency [17] | Potency [18] | Potency [19] | outcome [20]

C=CCOC(=O)c1ccccc1N
inactive: outcome [1] | outcome [2] | outcome [3] | outcome [4] | outcome [5] | outcome [6] | caspase-3 activation [7] -3.47% | Potency [8] | Potency [9] | Potency [10] | Potency [11] | Potency [12] | Potency [13] | Potency [14] | Potency [15] | Potency [16] | Potency [17] | Potency [18] | Potency [19] | outcome [20]

Clc1nc(Cl)nc(Nc2ccccc2Cl)n1
inactive: outcome [1] | outcome [2] | outcome [3] | outcome [4] | outcome [5] | outcome [6] | caspase-3 activation [7] 0.587% | Potency [8] | Potency [9] | Potency [10] | Potency [11] | Potency [12] | Potency [13] | Potency [14] | Potency [15] | Potency [16] | Potency [17] | Potency [18] | Potency [19]

— PubChem BioAssay (NCATS)
